Inconclusive results are not listed. Unless noted, calls come from the whole dose curve; as a rule, active = well fitted curve in either direction with a large enough effect (not every such curve was filed as active); inconclusive = small, poorly fitted or top-dose-only effect, or another doubt; inactive = flat fitted curve, though single readings scatter.
Tests used:
[1] = AP1 Signaling Pathway (AID 357); settings: ME-180 AP-1-bla reporter, EGF-induced, beta-lactamase ratio, 5 h; at 17.2 µM (top of the series) unless noted;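 note: ME-180 reporter cells stimulated with EGF at its EC50 level; % is set by controls: 0 for no effect and ±100 for the full control effect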
Method in brief: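 Beta-lactamase reporter under AP-1 response element, ME-180 background. Stimulus: EC50 EGF. Compound exposure 5 h, 37 °C. Detection: CCF4, 2.5 h RT, 460/530 nm. Values: AC50 from titration.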

[2] = NFAT Signaling Pathway (AID 444); settings: Jurkat NFAT-bla M1, carbachol, beta-lactamase ratio, 5 h; at 17.2 µM (top of the series) unless noted;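 note: carbachol stimulus at about its EC50 of 1 µM final; % is set by controls: 0 for no effect and ±100 for the full control effect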
Method in brief: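 Jurkat cells with NFAT-driven β-lactamase reporter and co-expressed M1 receptor, stimulated with carbachol (final 1 uM, ~EC50), compound titration, 5 h at 37 °C. CCF4 loaded 1 h at RT; 460/530 nm ratio gave %activity and AC50.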

[3] = Stat Signaling Pathway (AID 446); settings: ME-180 (cervical carcinoma) SIE beta-lactamase reporter, IL-6 stimulated, 5 h; at 17.2 µM (top of the series) unless noted;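 note: ME-180 cervical cancer cells given 40 pM IL-6 alongside compound; SIE-controlled beta-lactamase reporter measured as 460/530 nm FRET emission ratio; % is set by controls: 0 for no effect and ±100 for the full control effect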
Method in brief: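 Compound effects on IL-6-induced STAT reporter activity were measured in ME-180 cells. After overnight culture, cells were co-treated with 40 pM IL-6 for 5 hrs before beta-lactamase substrate loading at room temperature.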

[4] = molecular target: Glucocorticoid receptor (Homo sapiens) (UniProt P04150); test: GR-GFP Redistribution (AID 450;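 active = compounds whose dose series gives a full or clear partial fitted curve of increased nuclear translocation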; note: potency is the fitted concentration of half-maximal effect)
Sequence of Glucocorticoid receptor (Homo sapiens) (P04150 whole entry, looked up): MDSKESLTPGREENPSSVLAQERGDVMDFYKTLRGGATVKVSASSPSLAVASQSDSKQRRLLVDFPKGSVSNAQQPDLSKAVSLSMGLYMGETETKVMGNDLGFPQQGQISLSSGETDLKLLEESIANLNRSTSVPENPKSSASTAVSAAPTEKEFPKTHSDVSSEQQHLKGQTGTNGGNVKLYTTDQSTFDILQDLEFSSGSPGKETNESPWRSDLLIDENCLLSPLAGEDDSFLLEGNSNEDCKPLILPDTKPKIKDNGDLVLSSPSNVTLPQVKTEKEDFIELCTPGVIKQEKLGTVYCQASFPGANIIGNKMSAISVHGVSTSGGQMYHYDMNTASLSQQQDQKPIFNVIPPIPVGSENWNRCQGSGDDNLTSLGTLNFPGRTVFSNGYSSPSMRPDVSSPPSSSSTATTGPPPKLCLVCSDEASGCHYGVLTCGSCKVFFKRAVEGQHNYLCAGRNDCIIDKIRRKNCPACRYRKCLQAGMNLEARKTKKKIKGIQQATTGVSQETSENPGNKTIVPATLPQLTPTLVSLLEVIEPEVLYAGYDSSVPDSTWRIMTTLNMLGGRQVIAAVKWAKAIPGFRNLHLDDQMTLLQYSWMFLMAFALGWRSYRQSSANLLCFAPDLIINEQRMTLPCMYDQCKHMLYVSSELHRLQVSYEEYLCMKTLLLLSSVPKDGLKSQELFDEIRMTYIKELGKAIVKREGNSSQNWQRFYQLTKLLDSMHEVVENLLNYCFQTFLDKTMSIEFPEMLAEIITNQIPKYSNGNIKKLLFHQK

C1CNCCNCCNCCN1
inactive: activity change, negative = inhibition [1] -9.33% | activity change, negative = inhibition [2] 6.5% | activity, negative = inhibition [3] -0.788% | Potency [4] > 20.6 µM

CC1(C)CC(=O)C2=C(C1)OC(N)=C(C#N)[C@@]21C(=O)N(CC(N)=O)c2ccccc21
inactive: activity change, negative = inhibition [1] 10.8% | activity change, negative = inhibition [2] 4.51% | activity, negative = inhibition [3] -18.4% | Potency [4] > 20.6 µM

O=C1CC(NCc2ccncc2)C(=O)N1c1ccc(Cl)cc1 (stereo not given)
inactive: activity change, negative = inhibition [1] -15.8% | activity change, negative = inhibition [2] 13.2% | activity, negative = inhibition [3] -1.32% | Potency [4] > 20.6 µM

CCn1c(SCC(=O)O)nc2sc3c(c2c1=O)CCC3
inactive: activity change, negative = inhibition [1] 5.13% | activity change, negative = inhibition [2] -8.87% | activity, negative = inhibition [3] -5.86% | Potency [4] > 20.6 µM

NC(=O)CSc1c[nH]c2ccccc12
inactive: activity change, negative = inhibition [1] 2.78% | activity change, negative = inhibition [2] 0.963% | activity, negative = inhibition [3] -0.854% | Potency [4] > 20.6 µM

COc1ccc(NC(=O)c2c(C)cc(=O)oc2C)c(OC)c1
inactive: activity change, negative = inhibition [1] 6.98% | activity change, negative = inhibition [2] 16.2% | activity, negative = inhibition [3] 10.7% | Potency [4] > 20.6 µM

CSc1nc2sc3c(c2c2nnnn12)CC(C)(C)OC3
inactive: activity change, negative = inhibition [1] -8.22% | activity change, negative = inhibition [2] -19.6% | activity, negative = inhibition [3] 15.4% | Potency [4] > 20.6 µM

O=C(NCc1ccccn1)c1ccc(=O)oc1
inactive: activity change, negative = inhibition [1] 5.8% | activity change, negative = inhibition [2] -2.94% | activity, negative = inhibition [3] 8.81% | Potency [4] > 20.6 µM

Cc1noc(COc2ccccc2OCC(O)CNC(C)(C)C)n1 (stereo not given)
inactive: activity change, negative = inhibition [1] 4.01% | activity change, negative = inhibition [2] -1.96% | activity, negative = inhibition [3] 1.99% | Potency [4] > 20.6 µM

Cc1c(Cl)c(C(F)(F)F)nn1CC(=O)N1CCSCC1
inactive: activity change, negative = inhibition [1] 9.46% | activity change, negative = inhibition [2] 0.195% | activity, negative = inhibition [3] 5.37% | Potency [4] > 20.6 µM

Cc1c(Cl)cccc1N1C(=O)C2ON(c3ccccc3)C(c3cccnc3)C2C1=O (stereo not given)
inactive: activity change, negative = inhibition [1] 4.21% | activity change, negative = inhibition [2] 0.827% | activity, negative = inhibition [3] 0.542% | Potency [4] > 20.6 µM

Cc1ccc(C2/C(=C(\O)c3cnn(-c4ccccc4)c3C)C(=O)C(=O)N2CCN(C)C)o1 (stereo not given)
inactive: activity change, negative = inhibition [1] -6.2% | activity change, negative = inhibition [2] -12.1% | activity, negative = inhibition [3] 4.22% | Potency [4] > 20.6 µM

CC(C)Cc1[nH]c(=O)c(C#N)c2c1COC(C)(C)C2
inactive: activity change, negative = inhibition [1] 9.17% | activity change, negative = inhibition [2] 17.3% | activity, negative = inhibition [3] 2.18% | Potency [4] > 20.6 µM

COc1ccc(OC)c(C2/C(=C(/O)c3ccccc3)C(=O)C(=O)N2Cc2ccco2)c1 (stereo not given)
inactive: activity change, negative = inhibition [1] -4.43% | activity change, negative = inhibition [2] 6% | activity, negative = inhibition [3] -9.05% | Potency [4] > 20.6 µM

O=C1C(=O)N(CCN2CCOCC2)C(c2ccccn2)/C1=C(/O)c1ccc(F)cc1 (stereo not given)
inactive: activity change, negative = inhibition [1] 10.4% | activity change, negative = inhibition [2] 21.3% | activity, negative = inhibition [3] -1.73% | Potency [4] > 20.6 µM

CCC(=O)N[C@@H]1CC(C(C)(C)NC(=O)CC)CC=C1C (stereo not given in full)
inactive: activity change, negative = inhibition [1] 8.41% | activity change, negative = inhibition [2] 6.85% | activity, negative = inhibition [3] 0.886% | Potency [4] > 20.6 µM

NC(=O)c1cc(-c2ccccc2)nc(Oc2ccccc2)n1
inactive: activity change, negative = inhibition [1] -14.4% | activity change, negative = inhibition [2] -25.9% | activity, negative = inhibition [3] -5.87% | Potency [4] > 20.6 µM

COc1cc(-n2c3nc4ccccc4nc3c3c(=O)n(Cc4ccco4)cnc32)cc(OC)c1OC
inactive: activity change, negative = inhibition [1] -7.36% | activity change, negative = inhibition [2] -5.5% | activity, negative = inhibition [3] 3.4% | Potency [4] > 20.6 µM

O=C1CCC(=O)N1c1nc2nc(-c3ccccc3)cc(-c3ccccc3)n2n1
inactive: activity change, negative = inhibition [1] -12.9% | activity change, negative = inhibition [2] 6.64% | activity, negative = inhibition [3] -1.33% | Potency [4] > 20.6 µM

CCN(CC)C(=O)C1CCN(c2ncnc3c2cnn3-c2ccc(C)cc2C)CC1
inactive: activity change, negative = inhibition [1] -10.6% | activity change, negative = inhibition [2] 7.48% | activity, negative = inhibition [3] -7.04% | Potency [4] > 20.6 µM

c1ccc(-n2c(Cc3cccnc3)nc3cnccc32)cc1
inactive: activity change, negative = inhibition [1] -10.4% | activity change, negative = inhibition [2] 15.3% | activity, negative = inhibition [3] 6.69% | Potency [4] > 20.6 µM

CCCCn1c(C)cc2cc(O)ccc21
inactive: activity change, negative = inhibition [1] -15.1% | activity change, negative = inhibition [2] -5.83% | activity, negative = inhibition [3] -8.99% | Potency [4] > 20.6 µM

Nc1ccc2[nH]ncc2c1
inactive: activity change, negative = inhibition [1] 5.98% | activity change, negative = inhibition [2] -1.96% | activity, negative = inhibition [3] -0.564% | Potency [4] > 20.6 µM

COCCNc1ncnc2c1cnn2-c1ccc(Cl)cc1
inactive: activity change, negative = inhibition [1] -9.71% | activity change, negative = inhibition [2] -10.4% | activity, negative = inhibition [3] 2.93% | Potency [4] > 20.6 µM

CC(NC(=O)Nc1ncccn1)(C(F)(F)F)C(F)(F)F
inactive: activity change, negative = inhibition [1] 1.93% | activity change, negative = inhibition [2] 1.67% | activity, negative = inhibition [3] -5.56% | Potency [4] > 20.6 µM

Source: PubChem BioAssay (NCATS)
